Holding throughout (assay): qHTS profiling for inhibitors of Plasmodium falciparum proliferation (AID 504749); also: nearly all actives have a fitted effect of over 60% in size
Common to all, as to settings: P. falciparum in erythrocytes, SYBR Green DNA, 72 h; series mostly up to 28.7 µM
(In qHTS, concentration-response curves come from the screen itself.)

The subject of one test is JCK. The essentials:
(§1)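 P. falciparum-infected erythrocytes (0.3% parasitemia, 2.5% hematocrit) incubated with compound 72 h at 37 C, 5% CO2. Parasite DNA detected by SYBR Green after lysis, overnight at room temperature; normalised to 0.29 uM artemisinin and DMSO.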

In a further test the test system is N140. The essentials:
as §1

Another test relates to P93_24. The essentials: as §1
Another test relates to P94_40. An outline of the steps: as §1
The test system of a further test is PAD. The essentials:
as §1

In another test the test system is PC15. An outline of the steps: as §1
For the next test, the system named is PC26. The essentials: as §1
In the next test the test system is PC49. The essentials:
as §1

In the next test the test system is SC27B. The essentials:
as §1

The next test concerns TAB109. An outline of the steps: as §1

Inconclusive results are not listed. Calls of active or inactive are those of the source. Calls follow the shape of the dose curve; as a rule, active = well fitted inhibition curve with a large enough effect; inconclusive = small, poorly fitted or top-dose-only effect; inactive = flat fitted curve, though single readings scatter.
Potency is read from the fitted curve at half-maximal effect.

Regarding `CC(=O)CCCCn1c(=O)c2c(ncn2C)n(C)c1=O`, the call in the test on JCK, in the test with P93_24, in the test with PAD, in the test with PC15, with PC49 and in the test with TAB109 was inactive. Further, the Potency result with N140, in the test on P94_40, in the test on PC26 and in the test on SC27B was “inactive” throughout.
For the compound `CCN1CCC[C@H]1CNC(=O)c1cc(S(N)(=O)=O)ccc1OC`, the compound was classed as inactive in the test on JCK, in the test on P93_24, with PAD, in the test on PC15, in the test with PC49 and with TAB109. Also, the Potency entry with N140, in the test with P94_40, in the test on PC26 and with SC27B was “inactive” each time.
Turning to `COCCCCC(=NOCCN)c1ccc(C(F)(F)F)cc1`, in the test with PC26, the Potency is 6.75 µM (active).
With `O=C1NCC2(CCN(CCc3ccccc3)CC2)O1`, the outcome in the test on JCK, in the test on P93_24, with PAD, in the test with PC15, with PC49 and in the test on TAB109 was inactive. For the same compound, the Potency result with N140, with P94_40, in the test on PC26 and with SC27B was “inactive” in each case.
On to `CCN(CC)CCOC(=O)c1ccc(N)cc1`, for which the call with JCK, in the test with P93_24, with PAD, in the test on PC15, with PC49 and in the test with TAB109 was inactive. The Potency result with N140, with P94_40, in the test with PC26 and in the test with SC27B was “inactive” throughout.
Consider `O=C(O)Cc1cccc2ccccc12`, for which the outcome with JCK, with P93_24, in the test on PAD, in the test on PC15, with PC49 and in the test with TAB109 was inactive. In addition, the Potency entry in the test with N140, in the test on P94_40, in the test with PC26 and with SC27B was “inactive” throughout.
In the case of `CCN(CC)C(=O)c1ccc(O)c(OC)c1`, the result in the test on JCK, in the test with P93_24, in the test on PAD, in the test with PC15, in the test on PC49 and in the test with TAB109 was inactive. Further, the Potency result in the test on N140, in the test with P94_40, in the test with PC26 and with SC27B was “inactive” in each case.
For the compound `O=C1NC(=O)C(c2ccccc2)(c2ccccc2)N1`, the call in the test with JCK, in the test on P93_24, in the test on PAD, in the test on PC15, in the test on PC49 and in the test with TAB109 was inactive. The Potency entry in the test on N140, in the test on P94_40, in the test on PC26 and with SC27B was “inactive” each time.
On to `CC(=O)N[C@@H](CS)C(=O)O`, for which the compound was called inactive with JCK, with P93_24, in the test on PAD, with PC15, with PC49 and in the test with TAB109. Also, the Potency entry with N140, in the test with P94_40, in the test on PC26 and in the test on SC27B was “inactive” each time.
Regarding `CCN(CC)CCNC(=O)c1ccc(N)cc1`, the result in the test with JCK, with P93_24, in the test with PAD, with PC15, in the test with PC49 and with TAB109 was inactive. Moreover, the Potency entry in the test with N140, in the test on P94_40, with PC26 and with SC27B was “inactive” in each case.
In the case of `CC/C(=C(\c1ccccc1)c1ccc(OCCN(C)C)cc1)c1ccccc1`, the outcome with JCK, in the test with PAD and in the test on PC49 was inactive.
For `Clc1ccc(Cn2c(CN3CCCC3)nc3ccccc32)cc1`, the compound was classed as inactive in the test on JCK, in the test on PAD, in the test on PC15, in the test with PC49 and with TAB109. Moreover, the Potency entry in the test with N140, in the test with P94_40 and in the test on SC27B was “inactive” in each case.
For `CC1=C(/C=C/C(C)=C/C=C/C(C)=C/C(=O)Nc2ccc(O)cc2)C(C)(C)CCC1`, the Potency in the test with N140 was 10 µM (active); in the test on P94_40, 11.2 µM (active); with PC26, 12 µM (active); in the test with SC27B, 10 µM (active).
Take `NCCS`: the call in the test on JCK, with P93_24, in the test on PAD, in the test with PC15, with PC49 and with TAB109 was inactive. The Potency entry in the test with N140, in the test on P94_40, in the test on PC26 and in the test with SC27B was “inactive” throughout.
With `CCOC(=O)O[C@]1(C(=O)OCCl)CC[C@@H]2[C@H]3CCC4=CC(=O)C=C[C@]4(C)[C@@H]3[C@@H](O)C[C@@]21C`, the compound was called inactive with JCK, in the test on P93_24, with PAD, with PC15, in the test with PC49 and with TAB109. Moreover, the Potency entry with N140, in the test on P94_40, with PC26 and with SC27B was “inactive” each time.
Regarding `C[N+](C)(C)CCCCCC[N+](C)(C)C`, the outcome in the test on JCK, with P93_24, in the test on PAD, in the test on PC15, in the test on PC49 and with TAB109 was inactive. Further, the Potency result in the test on N140, with P94_40, in the test on PC26 and in the test on SC27B was “inactive” each time.
On to `CCCCC1C(=O)N(c2ccccc2)N(c2ccccc2)C1=O`, for which the call in the test with JCK, in the test on PC15 and in the test with PC49 was inactive. Moreover, the Potency entry with SC27B was “inactive”.
In the case of `CCCNC(=O)NS(=O)(=O)c1ccc(Cl)cc1`, the outcome in the test on JCK, in the test on P93_24, in the test on PAD, with PC15, with PC49 and with TAB109 was inactive. The Potency entry with N140, in the test with P94_40, in the test with PC26 and with SC27B was “inactive” throughout.
With `O=c1[nH]cnc2c1ncn2[C@H]1CC[C@@H](CO)O1`, the result in the test on JCK, in the test on PAD, with PC15, with PC49 and in the test on TAB109 was inactive. For the same compound, the Potency entry in the test with N140, in the test with P94_40, in the test on PC26 and in the test with SC27B was “inactive” throughout.
In the case of `CN(C)CCC(c1ccccc1)c1ccccn1` (configuration not stated), the result in the test on JCK, in the test on P93_24, with PAD and with PC15 was inactive. The Potency result in the test on N140 and in the test on SC27B was “inactive” throughout.
`COc1ccc(Cc2nccc3cc(OC)c(OC)cc23)cc1OC`: the outcome with JCK, in the test with PAD, with PC15, with PC49 and in the test with TAB109 was inactive. For the same compound, the Potency result in the test with N140, in the test on P94_40 and with SC27B was “inactive” in each case.
As for `O=C1Nc2ccc(Cl)cc2C(C#CC2CC2)(C(F)(F)F)O1` (configuration not stated), the call with JCK, in the test with PC49 and in the test on TAB109 was inactive. Besides, the Potency result with N140, in the test with P94_40 and in the test with SC27B was “inactive” each time.
As for `NC(N)=Nc1nc(CSCC/C(N)=N/S(N)(=O)=O)cs1`, the result with JCK, with P93_24, with PAD, in the test on PC15, in the test with PC49 and in the test with TAB109 was inactive. Further, the Potency result in the test with N140, with P94_40, in the test on PC26 and with SC27B was “inactive” each time.
Turning to `C[C@@H](O)[C@H]1C(=O)N2C(C(=O)O)=C(S[C@@H]3CN[C@H](C(=O)N(C)C)C3)[C@H](C)[C@H]12`, the call with JCK, with P93_24, in the test with PAD, with PC15, in the test on PC49 and in the test on TAB109 was inactive. The Potency result in the test with N140, with P94_40, in the test with PC26 and in the test with SC27B was “inactive” each time.
Regarding `Cc1cccc(C)c1OCC(C)N` (configuration not stated), the call with JCK, with PAD, with PC15 and with TAB109 was inactive. Further, the Potency entry in the test on PC26 and with SC27B was “inactive” throughout.
On to `CCCCCN(C)CCC(O)(P(=O)(O)O)P(=O)(O)O`, for which the result in the test with JCK, in the test with P93_24, in the test on PAD, in the test with PC15, in the test on PC49 and with TAB109 was inactive. Moreover, the Potency result in the test with N140, with P94_40, in the test on PC26 and with SC27B was “inactive” throughout.
Turning to `O=C(O)c1cc(-c2ccccc2)nc2ccccc12`, the compound was called inactive with JCK, in the test with P93_24, with PAD, in the test on PC15, in the test with PC49 and with TAB109. In addition, the Potency result with N140, in the test with P94_40, in the test with PC26 and in the test on SC27B was “inactive” in each case.
`CC(=O)O[C@]1(C(C)=O)CC[C@H]2[C@@H]3C=C(Cl)C4=CC(=O)[C@@H]5C[C@@H]5[C@]4(C)[C@H]3CC[C@@]21C`: the compound was called inactive with JCK, with PC15 and in the test on PC49. Also, the Potency result in the test on N140 and in the test with SC27B was “inactive” in each case.
For `Cc1cnc(C(=O)O)c[n+]1[O-]`, the compound was called inactive with JCK, in the test with P93_24, in the test with PAD, in the test with PC15, in the test on PC49 and with TAB109. Also, the Potency entry with N140, in the test on P94_40, in the test on PC26 and in the test with SC27B was “inactive” each time.
For `CC1(C)O[C@H]2C[C@@H]3[C@H]4CCC5=CC(=O)C=C[C@]5(C)[C@@]4(F)[C@@H](O)C[C@]3(C)[C@]2(C(=O)CO)O1`, the outcome in the test on JCK, with P93_24, in the test on PC15, in the test with PC49 and with TAB109 was inactive. In addition, the Potency result in the test on N140, in the test on PC26 and in the test with SC27B was “inactive” throughout.
As for `O=C(O)c1c(Cl)c(Cl)c(Cl)c(Cl)c1-c1c2cc(I)c(=O)c(I)c-2oc2c(I)c(O)c(I)cc12`, the outcome in the test with JCK, in the test on P93_24, with PAD, with PC15, with PC49 and with TAB109 was inactive. For the same compound, the Potency entry in the test with N140, in the test on P94_40, with PC26 and with SC27B was “inactive” each time.
As for `O=C(NCCN1CCOCC1)c1ccc(Cl)cc1`, the result in the test on JCK, in the test on P93_24, with PAD, in the test with PC15, in the test on PC49 and in the test on TAB109 was inactive. In addition, the Potency entry in the test on N140, with P94_40, in the test with PC26 and with SC27B was “inactive” each time.
Take `CC(=O)c1ccc(S(=O)(=O)NC(=O)NC2CCCCC2)cc1`: the result in the test on JCK, with P93_24, in the test with PAD, in the test with PC15 and in the test on PC49 was inactive. The Potency entry with N140, in the test with P94_40, in the test with PC26 and with SC27B was “inactive” each time.
`COc1ccccc1N1CCN(CCCNc2cc(=O)n(C)c(=O)n2C)CC1`: the compound was called inactive in the test on JCK, in the test with P93_24, with PAD, in the test on PC15, in the test on PC49 and with TAB109. The Potency result in the test with N140, in the test on P94_40, in the test on PC26 and in the test with SC27B was “inactive” throughout.

The values are drawn from PubChem BioAssay (NCATS).
